Among all 1,400 compounds or so, about 140 (10%) were called active. Only a sample is shown. Measured potencies and affinities stand elsewhere. A number with no mark means an inactive call.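 How the source made its calls: active means Half-maximal inhibitory dose from the fit at or below ten times the top valid tested dose; inconclusive means Invalid fit, or flat curve showing 30 to 70% inhibition; inactive means the rest.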
What follows are compounds tested against Lysine-specific demethylase 4C (Homo sapiens) (UniProt Q9H3R0) (assay: GASC-1 (JMJD2C) histone demethylase inhibitors, dose response, biochemical, DELFIA europium, cherry-picked samples (AID 488835;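 further: signal is the H3K9me2 demethylation product detected by a dimethyl-specific antibody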)). Settings: GST-JMJD2C(1-420), H3K9me3 demethylation; series mostly up to 6 µM; activity change, negative = inhibition: at the top concentration.
Lysine-specific demethylase 4C (Homo sapiens), sequence (Q9H3R0 1-420 limits assumed): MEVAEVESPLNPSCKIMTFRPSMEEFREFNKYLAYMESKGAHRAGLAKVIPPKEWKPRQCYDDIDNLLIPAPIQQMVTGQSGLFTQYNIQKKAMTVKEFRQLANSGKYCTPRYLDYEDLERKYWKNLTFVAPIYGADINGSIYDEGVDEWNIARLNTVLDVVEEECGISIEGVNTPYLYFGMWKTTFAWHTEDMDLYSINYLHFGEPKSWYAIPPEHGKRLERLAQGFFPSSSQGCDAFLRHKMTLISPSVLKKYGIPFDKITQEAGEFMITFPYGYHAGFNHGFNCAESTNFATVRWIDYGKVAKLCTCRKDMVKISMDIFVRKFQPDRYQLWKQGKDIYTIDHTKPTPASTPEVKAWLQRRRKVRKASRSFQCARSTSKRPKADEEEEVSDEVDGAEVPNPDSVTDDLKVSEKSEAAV

| Structure (SMILES) | activity change, negative = inhibition [%] |
| --- | --- |
| O=C(CC(=O)N/N=C/c1c(F)cccc1Cl)NCc1ccccc1 | 0.208 |
| COc1ccc(NC(=O)N(C)C[C@@H]2Oc3c(NC(=O)Nc4c(C)noc4C)cccc3C(=O)N([C@@H](C)CO)C[C@@H]2C)cc1 | 1.21 |
| Cc1ccc(S(=O)(=O)Nc2ccc3c(c2)C(=O)N([C@H](C)CO)C[C@H](C)[C@@H](CN(C)Cc2ccccc2)O3)cc1 | 9.34 |
| COCCCNC(=O)c1ccc2c(c1)CCN2S(C)(=O)=O | -3.97 |
| Nc1c(C(=O)OCC2CCCO2)c2nc3ccccc3nc2n1C1CCCC1 (stereo not given) | -6.76 |
| Cn1c2ccccc2c2c(C(=O)N3CCN(c4ccccn4)CC3)cn(C3CCCC3)c(=O)c21 | 4.51 |
| Cn1c(CNC(=O)c2ccccc2F)nnc1SCC(=O)Nc1nnc(C2CC2)s1 | -7.32 |
| COC(=O)C1CN(S(=O)(=O)c2ccc(C)cc2)CCN1S(=O)(=O)c1ccc(C)cc1 (stereo not given) | 12.1 |
| CCOC(=O)c1ccc(N2C(=O)C(C)=C(C)C2=O)cc1 | 11.2 |
| CCCCCC1CC(=O)N(Cc2ccccc2)C(=O)N1 (stereo not given) | -2.93 |
| CCN1c2ccccc2-c2nc3ccccc3n2C1c1ccccn1 (stereo not given) | 3.39 |
| Cn1c(=O)c2c(ncn2CCN(CCO)Cc2ccccc2)n(C)c1=O | 9.04 |
| CCCCC1CCC(C(=O)N(CC(C)C)c2c(N)n(Cc3ccccc3)c(=O)[nH]c2=O)CC1 (stereo not given) | 1.3 |
| CCCCN(C(=S)NC(=O)c1cc(OC)c(OC)c(OC)c1)c1c(N)n(Cc2ccccc2)c(=O)[nH]c1=O | 3.98 |
| CCCCn1c(N)c(N(CC)C(=O)c2ccco2)c(=O)[nH]c1=O | -4.81 |
| CCN(C(=O)C(C)Sc1ccc(S(=O)(=O)N2CCOCC2)cn1)c1ccccc1 (stereo not given) | -3.51 |
| Cc1cccc(NCc2ccc(O)c3ncccc23)c1 | 10.8 |
| COCCn1nnnc1C(c1ccccc1)N1CCN(C(=O)c2ccco2)CC1 (stereo not given) | 44.7 |
| Cc1ccc([N+](=O)[O-])cc1N=C(c1cccc([N+](=O)[O-])c1)N1CCOCC1 | 4.23 |
| COc1cccc(Oc2nccc(N(C)C)c2C#N)c1 | -0.396 |

| Structure (SMILES) | activity change, negative = inhibition [%] |
| --- | --- |
| CC(C)CCSc1cc(NCCO)c([N+](=O)[O-])c2nonc12 | 1.05 |
| COc1cc2c(cc1CNC[C@H]1O[C@@H](n3cnc4c(N)ncnc43)[C@H](O)[C@@H]1O)OCO2 | 4.11 |
| CC(OC(=O)c1cccnc1SCc1cc(=O)n2ccccc2n1)c1ccccn1 (stereo not given) | 16 |
| CN(C(=O)c1ccc(NC(=O)Cc2ccc(NC(=O)C3CCN(C(=O)C4CC4)CC3)cc2)cc1)C1CC1 | -1.05 |
| O=C(Nc1c(F)cc(F)cc1Br)c1ccco1 | -0.923 |
| CC(C)NC(=O)Nc1ccc2c(c1)C(=O)N([C@H](C)CO)C[C@H](C)[C@@H](CN(C)C(=O)Nc1ccccc1)O2 | 3.67 |
| Nc1nc(C2CC(=O)OC23CCCCC3)cs1 (stereo not given) | 3.34 |
| CCOc1cc(/C=N/NC(=O)C(=O)N/N=C/c2ccc(O)c(OCC)c2)ccc1O | -5.54 |
| O=C(O)c1ccc2c(c1)nnn2C1CCCCC1 | 4.91 |
| Cc1oc(C(C)(C)C)cc1C(=O)N1CCN(c2ncccc2C(F)(F)F)CC1 | 5.17 |
| O=[N+]([O-])c1ccccc1S(=O)(=O)N1CCN(Cc2ccc3c(c2)OCO3)CC1 | 4.3 |
| CC(=O)c1c(C(C)=O)c(C)n(-c2nc(-c3cccs3)c(C)s2)c1C | -10.4 |
| COc1cc(-c2nnco2)cc(OC)c1OC | 5.49 |
| Cc1c(NC(=O)C2Cc3ccccc3CN2C(=O)c2ccco2)c(=O)n(-c2ccccc2)n1C (stereo not given) | 3.99 |
| CCCCNC(=O)CC1N=C2c3ccccc3N=C(SCC(=O)Nc3cccc(C)c3)N2C1=O (stereo not given) | 10.2 |
| O=C(CNC(=O)c1ccc(S(=O)(=O)N2CCCC2)cc1)N/N=C/c1ccccc1 | 1.45 |
| C[C@H](CO)N1C[C@H](C)[C@@H](CN(C)C(=O)Nc2ccc3c(c2)OCO3)Oc2c(NS(=O)(=O)c3ccc(F)cc3)cccc2C1=O | 4.84 |
| Cc1cc(C(=O)Nc2sc3c(c2C#N)CCC(C)C3)no1 (stereo not given) | 2.2 |
| COc1ccc(/C(C)=N/Nc2nccnc2Cl)cc1 | -1.3 |
| CNC[C@@H]1Oc2ccc(NC(=O)Nc3cccc4ccccc34)cc2C(=O)N([C@@H](C)CO)C[C@@H]1C | 1.77 |

| Structure (SMILES) | activity change, negative = inhibition [%] |
| --- | --- |
| COc1ccc(NC(=O)N(C)C[C@H]2Oc3c(NC(=O)C4CCCCC4)cccc3C(=O)N([C@H](C)CO)C[C@@H]2C)cc1 | -4.45 |
| CC(=O)N/C(=C\c1ccccc1)C(=O)OCC(=O)NC1CCCC1 | 9.51 |
| Cc1ccc(S(=O)(=O)N2[C@@H](c3ccc(Cl)c(Cl)c3)C(C(=O)O)=C[C@H]2C(C)(C)C)cc1 | 0.0975 |
| NC(=O)C1CCN(c2nc(-c3ccccc3Br)cs2)CC1 | -3.63 |
| CC(NC(=O)CCC(=O)c1ccc(F)cc1)C1CC2CCC1C2 (stereo not given) | -1.93 |
| Cc1ccc(S(=O)(=O)N2CCOC2CNC(=O)C(=O)NCCc2ccc(S(N)(=O)=O)cc2)cc1 (stereo not given) | 2.02 |
| Cn1c(=O)[nH]c(=O)c2c1nc(N1CCc3ccccc3C1)n2CCSc1nc2ccccc2s1 | -1.35 |
| CC[C@H]1CCCCc2ccccc2[C@@H](C(=O)C[C@@H](O)CC(C)=O)OC1=O | 1.48 |
| Cn1c(=O)c2c(nc(NC3CCCCC3)n2Cc2ccccc2)n(C)c1=O | 1.97 |
| CCOc1ccc2nc(NC(=O)CS(=O)(=O)c3ccc(C)cc3)sc2c1 | 4.69 |
| CCc1ccc([C@@H]2CC=C(C(=O)O)[C@H](c3ccc(Br)cc3)N2S(=O)(=O)c2ccc(C)cc2)cc1 | -7.79 |
| CC[C@@H]1C=C(C(=O)O)[C@H](c2ccc(C)cc2)N1S(=O)(=O)c1ccc(C)cc1 | 6.18 |
| O=C(CSc1ncccn1)NCc1ccc(F)cc1 | 5.88 |
| C[C@H](CO)N1C[C@H](C)[C@H](CN(C)Cc2ccc(Oc3ccccc3)cc2)Oc2ccc(NC(=O)Nc3cccc4ccccc34)cc2CC1=O | -7.19 |
| COc1ccc(N2CCN(C(=O)Cn3nnc(-c4ccc(N(C)C)cc4)n3)CC2)cc1 | 3.8 |
| Cc1nn(Cc2ccc([N+](=O)[O-])cc2)c(=O)n1-c1cccc(Cl)c1 | 3.54 |
| O=C(c1oc(=O)c2ccccc2c1-c1ccccc1)N1CCOCC1 | 7.13 |
| O=C(CSc1ncccn1)Nc1ccc(S(=O)(=O)N2CCCCC2)cc1 | -1.65 |
| O=C(Nc1ccccc1)Nc1ccc(S(=O)(=O)N2CCCCC2)cc1 | -7.48 |
| Cc1noc(C)c1NC(=O)Nc1cccc2c1O[C@H](CN(C)S(=O)(=O)c1cccs1)[C@@H](C)CN([C@H](C)CO)C2=O | 3.8 |

— PubChem BioAssay AID488835 (Broad Institute, 2010)
